From PubChem BioAssay (NCATS)
Inconclusive results are not listed. The source made the active and inactive calls. Calls follow the shape of the dose curve; as a rule, active = well fitted activation curve with a large enough effect; inconclusive = small, poorly fitted or top-dose-only effect; inactive = flat fitted curve, though single readings scatter.

Assay: Primary redox qHTS assay for identification of artifact compounds. (AID 1845223);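 as to redox activity (% of DA3003): 0% = DMSO and 100% = reference compound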
Conditions: Amplex Red/HRP redox cycling with DTT, fluorescence; series mostly up to 53.8 µM; redox activity (% of DA3003): at the top concentration
Procedure, shortened: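 Redox-cycling detection via DTT (250 uM final) oxidation coupled to Amplex Red (25 uM)/HRP (250 mU/mL) in HBSS. 15 min preincubation plus 30 min after DTT, room temperature. Ex/Em 525/598 nm; 4-parameter Hill fit against DMSO and 10 uM DA3003.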
Potency is read from the fitted curve at half-maximal effect.

Compound | redox activity (% of DA3003) | Potency
CC(C)C[C@H](CO)Nc1nc(S[C@@H](C)c2ccccc2)nc2nc(N)sc12 | 0.625% (inactive) | –
O=C(c1ccc(Cl)cc1)N1CCN(c2ccnc3cc(Cl)ccc23)CC1 | 3.9% (inactive) | –
COc1c(CCC(=O)O)cccc1O[C@@H]1O[C@H](CO)[C@@H](O)[C@H](O)[C@H]1O | -14.5% (inactive) | –
Fc1ccc2c(CCNCc3cccc(OCC(F)(F)C(F)F)c3)c[nH]c2c1 | -2.2% (inactive) | –
COc1cc2c(Nc3cc(F)c(Cl)c(Cl)c3)ncnc2cc1OCC1CCCN(C)CCC1 | 12.8% (inactive) | –
CC(C)(C[C@@](O)(Cc1cc2ccncc2[nH]1)C(F)(F)F)c1cc(F)ccc1O | -3.32% (inactive) | –
CC[C@H]1CN(c2nc(N)c(C(N)=O)nc2Cl)CCN1C1CCN(Cc2ccc(Cl)cc2)CC1 | 9.95% (inactive) | –
CN1CCN(Cc2ccc(NC(=O)Cc3ccc(Oc4cc(NC(=O)C5CC5)ncn4)cc3)cc2C(F)(F)F)CC1 | 4.6% (inactive) | –
O=C(O)CSc1cc(NS(=O)(=O)c2ccc(Br)cc2)c2ccccc2c1O | – | 5.32 µM (active)
CC(=O)[C@H]1CC[C@H]2[C@@H]3CC=C4C[C@@H](OS(=O)(=O)O)CC[C@]4(C)[C@H]3CC[C@]12C | 17.1% (inactive) | –
Cc1nc(C#Cc2ccnc(Cl)c2)c(C)n1-c1ccc(F)cc1 | 7.97% (inactive) | –
CCCc1cc2c(N3CCN(C4=NCC(C)(C)S4)CC3)ncnc2s1 | 7.15% (inactive) | –
Nc1nc(NC2CC2)cc(-c2cccc(Cl)c2Cl)n1 | -4.19% (inactive) | –
O=C(Nc1ccc(C(F)(F)F)cn1)N1CCN(c2ncccc2C(F)(F)F)CC1 | -3.27% (inactive) | –
